Screening data deposited in PubChem BioAssay by National Center for Advancing Translational Sciences (NCATS).
HP1b chromo inh – HTS for Inhibitors of HP1-beta Chromodomain Interactions with Methylated Histone Tails. Chromobox protein homolog 1 (Homo sapiens), P83916. AlphaScreen HP1-beta / biotin-H3K9me3 peptide binding. Potency, µM (series often up to 114 µM), for inactives: at the top dose activity change, negative = inhibition, hits mostly inhibitors. hit rate 0.56% among 390,000. AID 540317, 2011; further: potency means the concentration at half of the fitted maximal effect; nearly all actives have a fitted effect of over 70% in size
Target sequence (P83916 whole entry, looked up): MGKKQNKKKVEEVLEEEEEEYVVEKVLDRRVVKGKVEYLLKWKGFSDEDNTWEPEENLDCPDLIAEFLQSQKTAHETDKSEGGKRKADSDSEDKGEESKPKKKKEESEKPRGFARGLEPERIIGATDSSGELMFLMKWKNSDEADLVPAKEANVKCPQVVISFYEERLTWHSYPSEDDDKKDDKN
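Compound inhibition of the preformed complex between 50 nM HP1-beta and 50 nM biotinylated H3K9me3 peptide was read by AlphaScreen. Buffer was PBS pH 7.4 with 0.01% Tween-20. Incubations ran 30 min at room temperature, with 10 ug/mL donor/acceptor beads.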
JMJD2A Tudor inh – qHTS Assay for Inhibitors of JMJD2A-Tudor Domain | Lysine-specific demethylase 4A (Homo sapiens), O75164 | AlphaScreen JMJD2A-Tudor / H3K4me3 peptide binding | Potency, µM (titrated, usually from 114 µM), without a hit: at the highest dose activity change, negative = inhibition, actives largely listed as inhibitors | hit rate 4.4% among 390,000 | AID 504339, 2011; further: potency means the concentration at half of the fitted maximal effect; on the % scale 0 is the no-effect control and ±100 the full control effect; nearly all actives have a fitted effect of over 50% in size
BAZ2B inh – qHTS Assay for Inhibitors of BAZ2B; AlphaScreen BAZ2B-H3K14Ac peptide displacement; Potency, µM (top dose mostly 114 µM), inactives show at the top dose activity change, negative = inhibition, hits mostly inhibitors; hit rate 4.4% among 360,000; AID 504333, 2011; further: potency means the concentration at half of the fitted maximal effect; on the % scale 0 is the no-effect control and ±100 the full control effect; nearly all actives have a fitted effect of over 60% in size
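Complex of BAZ2B and biotin-H3K14Ac (50 nM apiece) forms over 30 min at RT, then faces library compounds up to 110 uM for another 30 min; AlphaScreen beads added, 20 min dark incubation, luminescence read.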
PI5P4K alpha inh – qHTS for Inhibitors of phosphatidylinositol 5-phosphate 4-kinase (PI5P4K) | Phosphatidylinositol 5-phosphate 4-kinase type-2 alpha (Homo sapiens), P48426 | PI5P4Kalpha enzyme, ADP-Glo luminescence, 60 min; stronger effect = lower value | max response, % | hit rate 1.2% among 330,000; active means max response of -50% or lower; inconclusive means between -30% and -50%; inactive means -30% or higher; further: value at the top dose of about 77 µM; on the % scale 0 is the no-effect control and ±100 the full control effect
Target sequence (P48426 whole entry, looked up): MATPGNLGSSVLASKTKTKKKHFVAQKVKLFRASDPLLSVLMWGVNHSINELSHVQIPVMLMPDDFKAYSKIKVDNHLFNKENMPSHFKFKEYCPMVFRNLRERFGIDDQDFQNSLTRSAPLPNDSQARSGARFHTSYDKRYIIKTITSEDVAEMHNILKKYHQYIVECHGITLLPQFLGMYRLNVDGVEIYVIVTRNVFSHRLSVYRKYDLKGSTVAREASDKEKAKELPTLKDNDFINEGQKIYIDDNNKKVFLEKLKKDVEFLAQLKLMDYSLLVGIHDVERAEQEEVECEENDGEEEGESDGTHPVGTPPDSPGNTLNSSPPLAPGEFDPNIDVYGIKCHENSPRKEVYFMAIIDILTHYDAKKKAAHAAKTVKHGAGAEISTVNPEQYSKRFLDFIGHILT
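Reactions run in 0.038 M HEPES pH 7.4, 0.28 mM EGTA, 0.1% CHAPS and 5% DMSO, with PI5P4Kalpha, substrate, compound and 5 microM ATP final, one hour at room temperature. Readout is ADP-Glo luminescence.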
PLK1 PBD block – qHTS for Inhibitors of PLK1-PDB (polo-like kinase 1 - polo-box domain): Primary Screen; Plk1 PBD binding of FITC phosphopeptide, fluorescence polarization; Potency, µM, without a hit: max response, negative = inhibition, most hits filed as inhibitors; hit rate 2.8% among 360,000; AID 720504, 2013; further: potency means the concentration at half of the fitted maximal effect; series mostly up to about 57 µM; on the % scale 0 is the no-effect control and ±100 the full control effect; nearly all actives have a fitted effect of over 65% in size
GCN5L2 inh – qHTS Assay for Inhibitors of GCN5L2. Histone acetyltransferase KAT2A (Homo sapiens), Q92830. GCN5L2 HAT assay, ThioGlo1 CoA-SH fluorescence. Potency, µM (highest dose often 58.9 µM), for the others: top-dose activity change, negative = inhibition, hits mostly inhibitors. hit rate 0.21% among 390,000; further: potency means the concentration at half of the fitted maximal effect; on the % scale 0 is the no-effect control and ±100 the full control effect
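Preincubate 20nM GCN5L2 with compound 15 min, RT → add 50uM ThioGlo1 + 75uM H3(1-25) + 70uM acetyl-CoA → read fluorescence 0 and 20 min. Primary qHTS; fluorescent artifacts likely.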
Numbers without * were called inactive; ? = inconclusive; / = no result shown; [ ] = another dose, or the depositor's remark. In the library only some 7% were active in any assay of this set; here they are far more common. Unless noted, the call rests on the fitted dose curve; in most records, active means well fitted curve in the direction sought with a large enough effect; inconclusive means small, poorly fitted or top-dose-only effect, or another doubt; inactive means no such curve, though single readings can be large; an effect the other way counts as inactive or inconclusive.

SMILES	HP1b chromo inh	JMJD2A Tudor inh	BAZ2B inh	PI5P4K alpha inh	PLK1 PBD block	GCN5L2 inh
CCN(N=O)c1ccc(C=C2C=Cc3ccccc32)cc1	?	?	/	29	-3%	/
COc1ccc(C(=O)N/C(=C/c2cccnc2)C(=O)Nc2cccc(C(C)=O)c2)cc1OC	1%	56µM*	3%	-8	30µM*	0%
COc1ccccc1N1CCN(Cc2cc3c(cc2Br)OCCO3)CC1	-12%	?	?	1	-15%	-6%
COc1cc(CN2CCCC(N3CCN(c4ccccc4C)CC3)C2)ccc1O (centres undefined)	33%	-21%	-27%	5	1%	-3%
C[C@@H]1CN([C@H](C)CO)C(=O)c2cc(NC(=O)c3ccncc3)ccc2O[C@@H]1CN(C)C(=O)Nc1ccccc1	4%	50µM*	/	-21	-25%	-8%
Cc1ccc(S(=O)(=O)N(C)CC(=O)OCC(=O)NCCN2C(=O)CSC2=O)cc1	37%	-11%	3%	2	-8%	0%
C[C@H]1NC(=O)[C@@]2(C)[C@H](c3ccccc3)[C@H]3COc4ccccc4[C@@H]3N2C1=O	30%	-9%	/	12	-4%	-3%
COc1cc([N+](=O)[O-])ccc1NC(=O)CSc1ccccn1	/	/	-16%	/	/	-11%
CC(=O)c1cccc(NC(=O)/C(=C\c2cccnc2)NC(=O)c2ccccc2)c1	24%	8%	-2%	-7	-1%	1%
CCN1CCN(c2ccc(S(=O)(=O)N3CCOCC3)cc2NC(=O)C(C)Oc2ccc(F)cc2)CC1 (centres undefined)	29%	-14%	7%	0	1%	-9%
CC(C)c1nn2c(=O)cc(COC(=O)COc3ccccc3F)nc2s1	55%	-12%	-14%	/	/	1%
COc1ccc(N2C(=O)NC(NS(=O)(=O)c3ccccc3)(C(F)(F)F)C2=O)cc1 (centres undefined)	48%	-11%	-15%	-4	2%	-1%
COc1ccc(Cc2nn3c(Cn4nnc5ccccc54)nnc3s2)cc1	?	89µM*	-38%	?	21µM*	-7%
COc1ccc(-c2cn(-c3ccc(C)cc3)c(=O)n2CC(=O)Nc2cccc(F)c2)cc1	-19%	79µM*	?	-1	-22%	-18%
CCc1ccc(N=C2NC(=O)/C(=C/c3cc(Br)c(OCC(=O)O)c(OC)c3)S2)cc1	?	50µM*	50µM*	-97*	30µM*	?
O=C(CCc1ccco1)CCc1ccco1	?	56µM*	/	-26	-13%	/
C#CCOCCOCCOCCNc1nc(N2CCN(C(=O)[C@H]([C@@H](C)CC)n3cc([C@@H](N)Cc4ccc(O)cc4)nn3)CC2)nc(N2CCN(C(=O)[C@H](Cc3cc4ccccc4[nH]3)n3cc([C@@H](N)CC(C)C)nn3)CC2)n1	-7%	40µM*	56µM*	?	-18%	-13%
O=C(CSc1ncccn1)NC(=O)NC1CCCC1	/	/	/	0	0%	/
CN(C)c1ccc(CN(CC2CCCO2)C(=O)c2cc3ccccc3o2)cc1 (centres undefined)	?	45µM*	10µM*	-7	-9%	-3%
O=C(O)c1oc2ccccc2c1-n1cccc1	-4%	79µM*	4%	-7	-9%	1%
O=C(NCc1ccc(F)cc1)C1CCN(S(=O)(=O)c2ccc(Cl)cc2)CC1	8%	-6%	5%	2	-15%	-17%
COc1cccc(NC(C)C(=O)N2CC(C)OC(C)C2)c1 (centres undefined)	12%	40%	2%	-6	-4%	-6%
CCOC(=O)c1c(/N=C/c2cc(OC)cc([N+](=O)[O-])c2O)sc(C)c1C	?	?	50µM*	-17	-5%	2%
CC(NC(=O)/C(C#N)=C/c1ccc([N+](=O)[O-])o1)c1ccccc1 (centres undefined)	-16%	?	?	?	24µM*	-19%
CC12CCC(C[N+](C)(CCC[N+](C)(C)C)C1)C2(C)C (centres undefined)	/	/	/	/	/	22µM*
SMILES	HP1b chromo inh	JMJD2A Tudor inh	BAZ2B inh	PI5P4K alpha inh	PLK1 PBD block	GCN5L2 inh
COc1ccc(NC(=O)CSC2CCCCC2)cc1	30%	-10%	8%	/	-4%	-23%
CCN(CC)CCC(c1ccc(OC)cc1)c1c(OC)cc(OC)c2c(C)cc(=O)oc12 (centres undefined)	17%	-26%	/	/	/	/
N/C(=N\OC(=O)c1ccccc1F)c1cccc([N+](=O)[O-])c1	17%	-13%	-5%	2	-6%	1%
CCN(c1ccc(NC(=O)COC(=O)/C=C/c2cccs2)cc1)C(C)C	35µM*	22µM*	18µM*	-7	-25%	-14%
CC(=O)c1cc2c(cc1NC(=O)CN1CCCCCCC1)OCO2	?	?	50µM*	0	-12%	0%
COc1ccc(NC(=O)C(Cc2cc(C)cc(C)c2)C(C)C(=O)O)cc1 (centres undefined)	43%	-6%	1%	1	-12%	-18%
S=c1[nH]nc(COc2ccc3c(c2)OCO3)n1-c1ccccc1	3%	40µM*	-34%	-10	-10%	-3%
COc1cccc(C2CNC3(CCCC(C)C3)c3[nH]c4ccccc4c32)c1OC (centres undefined)	5%	?	45µM*	6	-21%	-18%
CCN(CC)Cc1oc(CO)cc(=O)c1O	?	?	32µM*	1	-12%	-5%
Cc1c(NC(=O)Cc2ccc(Cl)cc2)cccc1-c1nc2cccnc2s1	-17%	-23%	-37%	/	/	-9%
O=S(=O)(CCN1CCN(C(c2ccccc2)c2ccccc2)CC1)C(F)(F)F	-10%	-16%	/	/	15µM*	-1%
Cc1cc(Cl)ccc1OCC(=O)NNC(=O)c1ccc(=O)[nH]c1	36%	-4%	/	2	2%	-4%
CCN(CC)S(=O)(=O)N1CCC(C(=O)NCc2ccc(C)cc2)CC1	13%	5%	1%	/	-3%	0%
C=CCN1C(c2ccccc2)=CS/C1=C(/C#N)c1nnc(N2CCOCC2)n1-c1ccccc1	14%	?	-34%	-7	21µM*	-4%
CN(C)C(=O)c1ccc(SC(=S)NCc2ccccc2)cc1	/	/	/	?	2.7µM*	/
CC(Oc1ccccc1F)C(=O)NNC(=O)CCNC(=O)c1ccco1 (centres undefined)	27%	4%	13%	9	-7%	-19%
O=C(CSc1ccc([N+](=O)[O-])cc1)Nc1cccc(S(=O)(=O)Nc2ccccc2F)c1	?	?	-31%	?	9.5µM*	0%
COc1ccc(OC(=O)C2CC(=O)N(c3ccc(C)cc3)C2)cc1 (centres undefined)	25%	15%	1%	-8	-3%	0%
Cc1ccccc1OCCNCC(C)O (centres undefined)	?	2.8µM*	56µM*	6	-6%	-2%
